Experimental data reported in the supplement of paper PMC13380429.

Tested on: Vero E6 infected with SARS-CoV-2
Assay: inhibition of SARS-CoV-2 cytopathic effect; higher = more antiviral protection, active = above 15
Details: 48 h

Measured: inhibition of SARS-CoV-2 cytopathic effect

O=S(=O)(N[C@H]1CC[C@@](c2cc(F)ccc2F)(S(=O)(=O)c2ccc(Cl)cc2)CC1)C(F)(F)F
inactive: 1 nM 2.61% | 8.33 nM 4.08% | 100 nM -0.09% | 833.33 nM -2.63% | 10000 nM -2.01%

Oc1cccc(-c2nc(N3CCOCC3)c3oc4ncccc4c3n2)c1
inactive: 1 nM -0.17% | 8.33 nM 0.46% | 100 nM -0.59% | 833.33 nM -6.22% | 10000 nM -7.96%

CC(C)c1nc(CN(C)C(=O)N[C@H](C(=O)N[C@@H](Cc2ccccc2)C[C@H](O)[C@H](Cc2ccccc2)NC(=O)OCc2cncs2)C(C)C)cs1 [Ritonavir]
inactive: 1 nM 0.39% | 8.33 nM 1.47% | 100 nM 0.46% | 833.33 nM 1.28% | 10000 nM -1.6%

O=C(NCNC(=O)NC1C(=O)NC(=O)N1CO)NC1C(=O)NC(=O)N1CO (stereo not given) [imidurea]
inactive: 1 nM -0.15% | 8.33 nM 0.45% | 100 nM -1.76% | 833.33 nM -1.38% | 10000 nM 0.38%

Cc1cc(-c2nc3cc(F)ccc3s2)ccc1NC(=O)[C@@H](N)CCCCN [phortress]
inactive: 1 nM -1.03% | 8.33 nM -0.88% | 100 nM -0.54% | 833.33 nM -2.21% | 10000 nM -5.43%

CC[C@@H](C)Nc1cc(C(=O)N[C@H]2C[C@H]3CC[C@@H](C2)N3c2ccc(C(=O)C3CC3)cn2)c(C)cc1C(N)=O
inactive: 1 nM 1.52% | 8.33 nM 1.25% | 100 nM -3.63% | 833.33 nM 2.73% | 10000 nM 1.28%

CCNCC(O)c1cccc(O)c1 (stereo not given) [etilefrine]
inactive: 1 nM -0.51% | 8.33 nM 2.79% | 100 nM -0.96% | 833.33 nM -0.19% | 10000 nM 1.89%

CC(C)(C)C(=O)OCOP(=O)(COCCn1cnc2c(N)ncnc21)OCOC(=O)C(C)(C)C [adefovir-dipivoxil]
inactive: 1 nM 2.79% | 8.33 nM 1.23% | 100 nM -0.37% | 833.33 nM -2.27% | 10000 nM -3.69%

O=C(O)CCc1c(C(=O)O)[nH]c2cc(Cl)cc(Cl)c12
inactive: 1 nM 0.7% | 8.33 nM 2.79% | 100 nM 1.68% | 833.33 nM -2.26% | 10000 nM 0.81%

Cn1nc(C(C)(C)C)cc1C(=O)N[C@@H](Cc1cccc(Cl)c1)C(=O)NCC#N [cathepsin-inhibitor-1]
inactive: 1 nM 0.51% | 8.33 nM 1.86% | 100 nM -0.47% | 833.33 nM -5.37% | 10000 nM -1.36%

Nc1ncnc2[nH]nc(Nc3ccc(F)cc3)c12
inactive: 1 nM -2.32% | 8.33 nM -2.2% | 100 nM -2.66% | 833.33 nM -0.59% | 10000 nM -5.26%

Cc1cc(C)cc(C(=O)N(C)[C@H](Cc2ccc(-c3ccccc3)cc2)C(=O)N[C@@H](Cc2c[nH]c3ccccc23)C(=O)O)c1
inactive: 1 nM 0.46% | 8.33 nM 3.13% | 100 nM 5.42% | 833.33 nM 0.47% | 10000 nM 1.98%

CC(=O)CC(c1ccccc1)c1c(O)c2ccccc2oc1=O (stereo not given) [warfarin]
inactive: 1 nM -10.1% | 8.33 nM -9.65% | 100 nM -9.92% | 833.33 nM -10.1% | 10000 nM -14.2%

CCN(CC)CCNC(=O)c1cc(Cl)c(N)cc1OC [metoclopramide]
inactive: 1 nM -0.44% | 8.33 nM 0.96% | 100 nM 0.31% | 833.33 nM -0.29% | 10000 nM -1.37%

C#C[C@]1(OC(=O)CCCCCC)CC[C@H]2[C@@H]3CCC4=CC(=O)CC[C@@H]4[C@H]3CC[C@@]21C [norethisterone-enanthate]
inactive: 1 nM 2.31% | 8.33 nM 0.16% | 100 nM 0.91% | 833.33 nM -1.87% | 10000 nM -1.58%

CCCS(=O)(=O)Nc1ccc(F)c(C(=O)c2c[nH]c3ncc(-c4ccc(Cl)cc4)cc23)c1F [vemurafenib]
inactive: 1 nM 3.98% | 8.33 nM 1.81% | 100 nM -0.86% | 833.33 nM 2.45% | 10000 nM 4.29%

CC(C)=CCC[C@](C)(O[C@@H]1O[C@H](CO)[C@@H](O)[C@H](O)[C@H]1O)[C@H]1CC[C@]2(C)[C@@H]1[C@H](O)C[C@@H]1[C@@]3(C)CC[C@H](O)C(C)(C)[C@@H]3CC[C@]12C [ginsenoside-C-K]
inactive: 1 nM 3.53% | 8.33 nM 3.09% | 100 nM 3.64% | 833.33 nM -0.21% | 10000 nM 2.52%
